# Results filed as inconclusive are left out. Calls of active or inactive are those of the source. Calls come from the whole dose curve; as a rule, active = well fitted inhibition curve with a large enough effect; inconclusive = small, poorly fitted or top-dose-only effect, or effect the other way; inactive = flat fitted curve, though single readings scatter.
# Biological target: Ubiquitin carboxyl-terminal hydrolase 2 (Homo sapiens) (UniProt O75604)
# Test: Ub-rhodamine 110 based assay for inhibitors Ubiquitin-specific Protease USP2a; note: nearly all actives have a fitted effect of over 50% in size
# Conditions: USP2a Ub-rhodamine110 cleavage, fluorescence; series mostly up to 38.3 µM; activity change, negative = inhibition: at the top concentration
# In short: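 5 nM USP2a preincubated with compounds for 30 min at RT in 20 mM Tris-HCl pH 8.0, 2 mM CaCl2, 2 mM beta-mercaptoethanol, 0.05% CHAPS. Cleavage of 150 nM Ub-rhodamine 110 read kinetically (Ex 485/Em 531) for 7 min.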
# % is set by controls: 0 for no effect and ±100 for the full control effect; potency is the fitted concentration of half-maximal effect.
# Chain of Ubiquitin carboxyl-terminal hydrolase 2 (Homo sapiens) (O75604 whole entry, looked up): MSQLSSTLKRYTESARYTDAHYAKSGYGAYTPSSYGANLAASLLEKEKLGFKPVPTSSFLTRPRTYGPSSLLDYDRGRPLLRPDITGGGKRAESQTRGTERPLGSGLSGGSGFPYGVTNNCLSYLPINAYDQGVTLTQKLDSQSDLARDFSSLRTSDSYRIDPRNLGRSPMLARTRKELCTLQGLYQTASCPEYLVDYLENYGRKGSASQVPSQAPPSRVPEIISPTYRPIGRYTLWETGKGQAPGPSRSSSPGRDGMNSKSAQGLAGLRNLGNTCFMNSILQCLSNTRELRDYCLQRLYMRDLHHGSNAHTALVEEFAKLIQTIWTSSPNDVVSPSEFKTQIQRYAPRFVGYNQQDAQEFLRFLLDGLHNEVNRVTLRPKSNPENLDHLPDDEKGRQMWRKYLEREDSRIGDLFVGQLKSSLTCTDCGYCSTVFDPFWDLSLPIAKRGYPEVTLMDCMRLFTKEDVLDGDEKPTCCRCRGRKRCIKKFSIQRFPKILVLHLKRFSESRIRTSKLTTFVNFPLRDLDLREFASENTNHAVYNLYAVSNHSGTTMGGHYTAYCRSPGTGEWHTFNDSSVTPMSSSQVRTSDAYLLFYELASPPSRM
SMILES,"activity change, negative = inhibition",Potency
CC(C)OCCCNC(=O)c1c(N)n(/N=C/c2ccccn2)c2nc3ccccc3nc12,-3.72% (inactive),–
COc1ccc(CCNC(=O)Cc2cc(=O)[nH]c(=O)[nH]2)cc1OC,-4.19% (inactive),–
COc1cccc(C(=O)NC(C)c2ccc(-c3ccccc3)cc2)c1OC (stereo not given),-7.15% (inactive),–
O=C(NCCOC(=O)c1ccccc1C(=O)OCCNC(=O)c1cccnc1)c1cccnc1,-1.61% (inactive),–
O=C(COC(=O)c1ccc(NS(=O)(=O)c2cccs2)cc1)Nc1nc2c(F)c(F)c(F)cc2s1,–,3.55 µM (active)
NC(=O)c1c(NC(=O)CSc2nnc(-c3ccco3)n2-c2ccccc2)sc2c1CCC2,–,5.01 µM (active)
Cc1c(C(=O)Nc2ccc3c4c(cccc24)CC3)cccc1[N+](=O)[O-],-18% (inactive),–
CC(=O)N1CCCc2cc(S(=O)(=O)CCC(=O)N3CCN(c4cccc(C)c4)C(C)C3)ccc21 (stereo not given),-26.2% (inactive),–
Cc1cccc(NC(=O)NCc2ccc3c(c2)cc(C)n3C)c1,-10.8% (inactive),–
CCc1ccc([C@@H]2CC=C(C(=O)O)[C@H](c3ccc(C(C)(C)C)cc3)N2S(=O)(=O)c2ccc(C)cc2)cc1,–,10 µM (active)
CC[n+]1c(/C=C/N(C)c2ccccc2)n(-c2ccccc2)c2ccc(-c3nc4ccccc4s3)cc21,-26.5% (inactive),–
O=C(O)C1CCN1C1CCCCC1 (stereo not given),-9.55% (inactive),–
CCSc1nc(N2CCCCC2)c2c(c1C#N)CCCC2,-8.51% (inactive),–
Cc1ccc(C)c(OCC(=O)Nc2cc(NC(=O)COc3cc(C)ccc3C)cc(C(=O)O)c2)c1,–,11.2 µM (active)
C=CC[C@H](CC(=O)N(CCO)Cc1ccccc1)C(=O)N[C@H](C)COC(=O)[C@@H](CC=C)CC(=O)OC(C)(C)C,-0.111% (inactive),–
Cc1nc2n(n1)CC(O)CS2 (stereo not given),-3.3% (inactive),–
Cc1ccc(C(=O)COC(=O)CNC(=O)CN2C(=O)c3ccccc3C2=O)cc1,-12.6% (inactive),–
CC1CCCCN1CCNC(=O)c1cnn2ccccc12 (stereo not given),8.54% (inactive),–
O=C(O)CN1C(=O)/C(=C\c2ccccc2OCc2ccc(Cl)cc2Cl)SC1=S,–,10 µM (active)
Cc1cccc(OCC(=O)Nc2ccc(N3CCCC3)cc2)c1C,–,11.2 µM (active)

SMILES,"activity change, negative = inhibition",Potency
CC(=O)Nc1ccc(NC(=O)[C@@H](NC(=O)c2cccc(C)c2)C(C)C)cc1,-2.39% (inactive),–
CC(=O)O[C@H]1[C@H](O)[C@H](Oc2c(O)c(C)c3c4c2[C@@H](C)CC[C@@H]4[C@@H](C)C[C@H]3C=C(C)C)O[C@@H](C)[C@H]1O,-1.57% (inactive),–
CC(=O)c1ccc2c(c1)C1C=CCC1C(C(=O)O)N2 (stereo not given),–,10 µM (active)
CCC(CO)Nc1nc(CN2CCCCC2)nc2scc(-c3ccccc3)c12 (stereo not given),-3.55% (inactive),–
COc1ccc2cc(CN(C(=O)Nc3ccccc3)C3CCCC3)c(=O)[nH]c2c1,-11.7% (inactive),–
O=C(CN1C(=O)/C(=C2\SC(=S)N(CCS(=O)(=O)O)C2=O)c2ccccc21)Nc1cccc(Br)c1,–,5.62 µM (active)
COc1ccc(Cl)cc1S(=O)(=O)Nc1cccc(C(=O)O)c1,-1.12% (inactive),–
O=C(CSc1nc(O)cc(=O)n1-c1ccccc1)NC1CCCCC1,-15.7% (inactive),–
Cc1ccc(OCC(=O)Nc2ccc(N3CCCC3)cc2)cc1C,–,10 µM (active)
CCOc1ccc2nc(NC(=O)Nc3ccccc3)sc2c1,-20.8% (inactive),–
CCO[C@H]1OC(C(=O)N2CCCCCCC2)=C[C@@H](c2ccc(C(F)(F)F)cc2)[C@@H]1CCCO,-6.95% (inactive),–
CCOc1ccccc1N(CC(=O)NC(C)(C)C)C(=O)c1ccc(CN2CCOCC2)o1,-4.9% (inactive),–
Cc1ccc(NC(=O)CN2C(=O)N/C(=C/c3ccco3)C2=O)cc1,–,3.98 µM (active)
CCOC(=O)C1CCN(CC(O)COc2ccc(C(C)(C)C)cc2)CC1 (stereo not given),2.76% (inactive),–
CCOC(=O)c1ccc(NC(=O)C2=C(C)Nc3nc(CCCO)nn3C2c2cccc(C)c2)cc1 (stereo not given),0.0256% (inactive),–
O=C1/C(=C/C=C/c2ccco2)SC(=S)N1c1ccc(O)cc1,–,3.55 µM (active)
COc1ccc(CCN2C(=O)/C(=C\c3ccco3)SC2=S)cc1OC,-10.5% (inactive),–
CN(C)CCCN1C(=O)C(=O)/C(=C(/O)c2ccncc2)C1c1cccnc1 (stereo not given),-1.84% (inactive),–
COCCn1c(SCC(=O)Nc2cc(C)on2)nnc1-c1ccccc1,-6.78% (inactive),–
Cc1cc(C(=O)Nc2ccccc2N2CCOCC2)c2ccccc2n1,-9.38% (inactive),–
